Lassa entry inh – blocks Lassa virus binding to or entry into cells | 300,000 tested, 1.2% active | Lassa virus pseudotype entry inhibition, cell reporter | Potency, µM (highest dose often 37.9 µM), most hits filed as inhibitors; calls by dose curve; tested in HEK293 cells; also: nearly all actives have a fitted effect of over 50% in size
Shiga inhibitor – Shiga toxin inhibition; Vero cells, Shiga toxin protein synthesis inhibition reporter; inhibition, % at 38.7 µM; 290,000 tested, 9.2% active; in the data active = inhibition mostly above about 28%, no sharp cut-off; inactive = mostly below about 43%
MARV entry inh – blocks Marburg virus binding to or entry into cells. Marburg virus pseudotyped entry inhibition, cell reporter. Potency, µM (highest dose often 37.8 µM), most hits filed as inhibitors. 300,000 tested, 1.8% active. AID 540276; calls by dose curve; tested in HEK293 cells
Cycloheximide cs – affects cycloheximide protein synthesis inhibition readout, counter-screen; cell reporter, cycloheximide protein synthesis inhibition counterscreen; max response, %; 300,000 tested, 12% active; in the data active = max response mostly above about 13%, no sharp cut-off; inactive = mostly below about 14%; also: read at 38.3 µM for the half of the compounds with a filed dose
HCV inh – inhibitors of hepatitis C virus infection. Huh7.5.1 HCVcc-Cre infection, luciferase reporter, 44 h. 340,000 tested, 3.4% active. Potency, µM (highest dose often 41.8 µM), most hits filed as inhibitors; active = well fitted inhibition curve with a large enough effect; inconclusive = small, poorly fitted or top-dose-only effect, or another doubt; inactive = no such curve, though single readings can be large or run the other way
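Infectious HCVcc-Cre (~0.5 moi) was added to cells just after compound, with cells seeded 4 h earlier at 1,000 per well. Luciferase activity after 44 h culture reported infection; substrate was incubated 15 min at room temperature before reading.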
FMDV inh – blocks foot and mouth disease virus | FMDV antiviral cell-based qHTS | Potency, µM (highest dose often 57.9 µM), hits mostly inhibitors | 410,000 tested, 1.2% active | AID 1159524; calls by dose curve; tested in HEK293T cells; also: read-out not given here; nearly all actives have a fitted effect of over 45% in size
Each line names hits and unclear results; the compound was inactive in the other large screens. Rows were chosen to be rich in hits. Some 13% of all compounds tested hit in one or more screens of this group.

N/C(=N\OC(=O)CN1C(=O)c2ccccc2C1=O)c1ccc(Br)cc1	none
Cc1cc(C)n2cc(CSc3ccc(Cl)cc3)nc2n1	Shiga inhibitor 49, Cycloheximide cs 27 (no result: Lassa entry inh, MARV entry inh)
Cc1cccc(-c2noc(CCC(=O)Nc3ccccc3)n2)c1	none (no result: FMDV inh)
COc1ccccc1Nc1ncnc2c1c(C)c(C)n2CCO	Shiga inhibitor 61, Cycloheximide cs 42, HCV inh inconclusive
CC(C)Cn1c(=O)c2sccc2n2c(CCCC(=O)N3CCC(N4CCCCC4)CC3)nnc12	none
COCc1ccc(CN2CCCC(C(=O)Nc3ccc(-c4cccc(OC)c4)cc3)C2)o1 (stereo not drawn)	HCV inh 10µM (no result: Lassa entry inh, MARV entry inh)
CCOC(=O)C1Oc2ccccc2C(c2ccc(OC)cc2)=C1C(=O)OC (stereo not drawn)	FMDV inh inconclusive (no result: Lassa entry inh, MARV entry inh)
CCNC(=O)Nc1nc2ccccc2s1	Shiga inhibitor 59.9, MARV entry inh inconclusive, Cycloheximide cs 43.7
CCn1ccnc1CN(C)Cc1nc(-c2ccccc2)no1	Shiga inhibitor 55, MARV entry inh inconclusive, Cycloheximide cs 35
COc1cccc(C2c3c(oc4cc(C)c(C)cc4c3=O)C(=O)N2CCCN(C)C)c1 (stereo not drawn)	none (no result: Lassa entry inh, MARV entry inh)
Cc1nnc(SCC(=O)c2ccc(Cl)cc2)s1	Shiga inhibitor 87, Cycloheximide cs 43
Cc1ccc(NC(=O)c2ccc([N+](=O)[O-])cc2)cc1S(=O)(=O)N(C)C	Lassa entry inh inconclusive, Shiga inhibitor 68, Cycloheximide cs 40, HCV inh inconclusive
Cc1ccc(-n2nnc(-c3nccn3C)n2)cc1	Cycloheximide cs 11 (no result: Lassa entry inh, MARV entry inh)
CN1CCN(C2=Cc3cc(Cl)ccc3Sc3cc(F)ccc32)CC1	Lassa entry inh 10µM, MARV entry inh inconclusive, HCV inh 7.1µM, FMDV inh inconclusive
CSCc1nc2sc(C(=O)Nc3nc(C)cs3)c(C)c2c(=O)[nH]1	MARV entry inh inconclusive, Cycloheximide cs 33, HCV inh 11µM
COCCCNC(=O)COc1ccc2oc3c(c2c1)CCCC3	Lassa entry inh inconclusive
Cc1cc(C)c2cc3c(N)c(C(=O)N4CCc5ccccc5C4)sc3nc2c1	HCV inh inconclusive (no result: FMDV inh)
CC(C)[C@H](NC(=O)OC(C)(C)C)c1nnc(S(=O)(=O)Cc2c(F)cccc2Cl)o1	Cycloheximide cs 34.4, HCV inh inconclusive, FMDV inh 35.5µM
O=C1CCCCC1Sc1nnc(-c2ccc3c(c2)OCO3)o1 (stereo not drawn)	Lassa entry inh inconclusive, MARV entry inh 5.6µM, FMDV inh 4µM
O=C(NCc1ccc2c(c1)OCO2)c1ccc2c(c1)C(=O)N(Cc1cccnc1)C2=O	none
CCOC(=O)N1CCC(NS(=O)(=O)c2cc3c(cc2Cl)NC(=O)CO3)CC1	Lassa entry inh 1.8µM
CN(C)S(=O)(=O)c1ccc(C(=O)Nc2nnc(SCC(=O)NCC3CCCO3)s2)cc1 (stereo not drawn)	none
CCOC(=O)Cc1csc(NC(=O)CCCC(=O)O)n1	none
c1ccc(-c2n[nH]c3c2CCC3)cc1	MARV entry inh inconclusive, HCV inh 13µM
Cc1ccc(C(=O)NCCCNC(=O)c2ccccn2)cc1	none
Cc1ccc(Oc2ccc(Oc3ccc(C)cc3)nn2)cc1	none
CCN(CC)C(=O)C1=C(C)N(Cc2ccc(OC)cc2)C(=O)C(CC(=O)NCCN2CCOCC2)C1 (stereo not drawn)	none (no result: Lassa entry inh, Shiga inhibitor, MARV entry inh, Cycloheximide cs, HCV inh)
Cc1nc2c(cnn2-c2ccccc2Cl)c(=O)n1-c1ccc(C(C)C)cc1	Lassa entry inh 9.2µM, MARV entry inh 15µM, HCV inh inconclusive, FMDV inh inconclusive
CCCCn1c(N)c(N(CCOC)C(=O)COC(=O)CCOc2ccc(C)cc2)c(=O)[nH]c1=O	none (no result: Lassa entry inh, Shiga inhibitor, MARV entry inh, Cycloheximide cs)
Cc1ccccc1C(=O)O/N=C(\c1ccccc1)c1ccccn1	MARV entry inh inconclusive
CCc1cccc(CC)c1NC(=O)C1CC(=O)N(c2ccc3c(c2)OCCO3)C1 (stereo not drawn)	MARV entry inh inconclusive
Cc1ccc(NC(=O)CCc2nnc3ccc(NCc4ccco4)nn23)cc1	Cycloheximide cs 35
CCc1ccc2c(c1)C(c1ccncc1)=NNC(c1ccccc1)=N2	none (no result: Lassa entry inh, MARV entry inh)
OCCCCCN=c1cc(-c2ccccc2)oc2ccc(Cl)cc12	Lassa entry inh inconclusive, Shiga inhibitor 84.7, MARV entry inh inconclusive, Cycloheximide cs 45.0, HCV inh inconclusive
COCCCn1c(=N)c(C(=O)NCc2cccnc2)cc2c(=O)n3cc(C)ccc3nc21	none (no result: Shiga inhibitor, Cycloheximide cs, HCV inh)
CCCNC(=O)c1[nH]c(C)c(C(=O)OCC)c1C	none (no result: Lassa entry inh, MARV entry inh, FMDV inh)
C=CCn1c(C)cc(C2=NNC(=Nc3ccc(C)cc3)SC2)c1C	MARV entry inh inconclusive
O=C(NCCc1nnc2ccccn12)c1cccs1	Shiga inhibitor 51.0, Cycloheximide cs 35.6 (no result: Lassa entry inh, MARV entry inh)
O=C(NCc1ccco1)c1cccc(NC(=O)c2ccco2)c1	Lassa entry inh inconclusive, MARV entry inh inconclusive
Cc1cc(C)n2cc(CSc3nc4ccccc4s3)nc2n1	Shiga inhibitor 40, MARV entry inh inconclusive, Cycloheximide cs 36
Brc1ccc(N=NNc2ccccc2)cc1	Shiga inhibitor 92, MARV entry inh inconclusive, Cycloheximide cs 35
CC(=O)c1ccc(S(=O)(=O)N2CCN(CC(=O)Nc3ccc(Cl)c([N+](=O)[O-])c3)CC2)cc1	FMDV inh inconclusive (no result: Lassa entry inh, Shiga inhibitor, MARV entry inh, Cycloheximide cs)
O=C(COC(=O)c1cc([N+](=O)[O-])ccc1Cl)NC1CCCC1	none (no result: Lassa entry inh, MARV entry inh)
CCOC(=O)c1nc(NCc2ccccc2)c2ccccc2n1	Shiga inhibitor 116, Cycloheximide cs 40 (no result: Lassa entry inh)
COc1ccc(OCc2nc(N)nc(Nc3cccc(C)c3C)n2)cc1	MARV entry inh inconclusive
CNC(=S)N/N=C(\C)c1ccc(-n2ccnc2)cc1	none
CC(C)(C)NC(=O)COC(=O)c1c2c(nc3ccccc13)CCC2	HCV inh inconclusive
CCOC(=O)Cc1csc(NC(=O)c2cccs2)n1	Cycloheximide cs 23.9
O=C(Nc1ccc2oc(-c3ccncc3)nc2c1)c1cccs1	MARV entry inh inconclusive, HCV inh inconclusive
NC(=O)c1cccc(-c2ccnc3c2CC(C(=O)Nc2ccccc2)O3)c1 (stereo not drawn)	none (no result: Lassa entry inh, Shiga inhibitor, MARV entry inh, Cycloheximide cs, HCV inh)
CC(=O)OCCCNc1cc(Sc2nc3ccccc3s2)c2nonc2c1[N+](=O)[O-]	FMDV inh inconclusive
COCCSc1nnc(NC(=O)c2ccc([N+](=O)[O-])cc2)s1	none (no result: Lassa entry inh, MARV entry inh)
CCCCNC(=S)NC(=O)c1ccccc1Br	Shiga inhibitor 82, Cycloheximide cs 18
COc1cccc(C2C=C(c3ccc(OC)cc3OC)Nc3nnnn32)c1 (stereo not drawn)	Lassa entry inh inconclusive, MARV entry inh inconclusive, HCV inh inconclusive, FMDV inh inconclusive
O=C(N/C=C/c1ccccc1)Nc1ccc(Cl)cc1	Lassa entry inh inconclusive, Shiga inhibitor 198, Cycloheximide cs 74
C=CCc1c(C)nc(-c2ccccc2)nc1Nc1ccc(O)cc1	MARV entry inh inconclusive, HCV inh inconclusive, FMDV inh inconclusive
Fc1ccc(-n2nnc(-c3cccnc3Cl)n2)cc1	Shiga inhibitor 89, Cycloheximide cs 54 (no result: Lassa entry inh, MARV entry inh)
O=C1[C@H]2[C@@H](c3ccc(F)cc3)N3C(=O)N(c4cccc(Br)c4)C(=O)[C@@]3(Cc3ccccc3)[C@H]2C(=O)N1C1CCCCC1	none (no result: Lassa entry inh, Shiga inhibitor, MARV entry inh, Cycloheximide cs)
